Values joined by “and” are separate entries in the source; they are usually repeats but may differ in a detail not shown here. Identical values can stand only once. Active and inactive are the calls of the source.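 The calls were made as follows, unless noted: active = inhibition at or above 50% relative to wild type and mutant plate controls; inactive = inhibition below 50%.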
Experiments:
[1] = inhibitors of TNFa-induced NFkB p65 translocation, primary screen, imaging, HUVEC, MLSMR starter and 10KST1 sets (AID 438;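 active = inhibition above 20% together with a positive visual image hit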;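 also: compound added about 3h40 before a 20 min TNFalpha stimulation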;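 as to inhibition: signal is the nuclear over cytoplasmic p65 intensity ratio per well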); details: HUVEC TNFa-induced p65 nuclear translocation; cell count: measured here: nuclei count (cytotoxicity indicator), at 2.08 µM; inhibition: at 2 µM, stronger effect = higher value, 0% TNFa-plus-vehicle, 100% no-TNFa wells
[2] = reduction of polyQ htt aggregates in cells – imaging, exon1htt(103Q)mCFP cells, high-content imaging, primary screen (AID 483;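 active = visual image review flags a hit and inhibition of aggregation exceeds 20%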;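 also: compound exposure lasted 3 days before fixation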;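 as to nuclei count: percent of the per-plate median nuclei count of sample wells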); details: exon1htt(103Q)mCFP cell line, aggregate imaging, at 2 µM; inhibition of aggregation: stronger effect = higher value; nuclei count: measured here: cell count, toxicity
[3] = endothelial E-selectin expression blockers – imaging, HUVEC, immunofluorescence, MLSMR starter and 10KST1 sets, primary screen (AID 487;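 active = visually confirmed hit in the image check and inhibition above 20%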;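 as to inhibition: signal is fraction of cell area covered by stained E-selectin grains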;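 as to nuclei count: 100% = median nuclei count of all wells on the same plate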); details: HUVEC TNFalpha-induced E-selectin immunofluorescence imaging, at 2 µM; inhibition: stronger effect = higher value; nuclei count: measured here: cell number, toxicity
[4] = Primary imaging screen for DUSP6 inhibitors that restore phospho-Erk in transfected HeLa cells, chemical complementation (AID 609;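 active = compounds giving at least 50% inhibition in the cell-based MKP-3 phosphatase rescue imaging test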;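 as to inhibition: phospho-Erk level distribution per well compared with pooled transfected vehicle control wells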); details: HeLa MKP-3 transfected, phospho-Erk imaging KS statistic, at 10 µM, cells stimulated with TPA for 15 min
[5] = molecular target: Dual specificity protein phosphatase 6 (Homo sapiens) (UniProt Q16828); assay: as above; details: HeLa MKP-3 transfected, phospho-Erk imaging KS statistic; at 10 µM; stronger effect = higher value; cells stimulated with TPA for 15 min
Chain of Dual specificity protein phosphatase 6 (Homo sapiens) (Q16828 whole entry, looked up): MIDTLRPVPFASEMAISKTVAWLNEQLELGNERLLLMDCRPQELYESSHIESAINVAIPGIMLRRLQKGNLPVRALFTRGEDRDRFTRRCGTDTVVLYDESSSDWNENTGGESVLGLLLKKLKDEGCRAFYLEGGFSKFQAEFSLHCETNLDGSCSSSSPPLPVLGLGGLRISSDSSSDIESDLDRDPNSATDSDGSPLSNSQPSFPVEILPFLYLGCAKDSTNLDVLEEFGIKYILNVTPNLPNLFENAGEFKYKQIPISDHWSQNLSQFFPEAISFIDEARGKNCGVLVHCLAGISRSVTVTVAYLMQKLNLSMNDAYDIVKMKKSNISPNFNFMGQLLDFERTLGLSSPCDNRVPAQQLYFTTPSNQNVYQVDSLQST

[6] = molecular target: Voltage-gated potassium channel subunit beta-2 (Rattus norvegicus) (UniProt P62483); assay: inhibitors of rat Kvbeta2 reductase activity – biochemical, NADPH fluorescence, primary screen (AID 622;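 active = fluorescence slope higher than the sample average by over 3 SD, cut at about -0.22 in these data, passing the limit was not always enough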;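 also: slope of raw intensity against log time taken from 70 to 1610 s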); details: recombinant KvBeta, 4-cyanobenzaldehyde reduction, at 10 µM, stronger effect = higher value
Chain of Voltage-gated potassium channel subunit beta-2 (Rattus norvegicus) (P62483 whole entry, looked up): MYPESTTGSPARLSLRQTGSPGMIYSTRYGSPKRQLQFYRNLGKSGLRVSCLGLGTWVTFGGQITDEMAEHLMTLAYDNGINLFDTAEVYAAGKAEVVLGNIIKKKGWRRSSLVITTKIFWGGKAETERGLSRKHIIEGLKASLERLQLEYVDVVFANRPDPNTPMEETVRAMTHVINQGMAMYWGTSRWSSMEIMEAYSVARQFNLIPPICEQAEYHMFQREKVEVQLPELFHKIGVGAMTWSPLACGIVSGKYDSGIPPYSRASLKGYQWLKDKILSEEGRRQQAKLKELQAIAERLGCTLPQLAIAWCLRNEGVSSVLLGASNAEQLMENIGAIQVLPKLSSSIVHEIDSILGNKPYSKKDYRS

[7] = molecular target: Voltage-gated potassium channel subunit beta-2 (Rattus norvegicus) (UniProt P62483); assay: enhancers of rat Kvbeta2 NADPH turnover – biochemical, NADPH fluorescence, primary screen (AID 623;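 active = NADPH fluorescence slope more negative than the mean of all samples by about 3 SD, 99.7% confidence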;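 also: fluorescence intensity change per second fitted from 20 to 320 s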); details: Recombinant KvBeta, NADPH fluorescence decrease slope, 10 min; at 10 µM; stronger effect = lower value
[8] = molecular target: Alpha-2C adrenergic receptor (Homo sapiens) (UniProt P18825); assay: compounds altering alpha2C-coupled GIRK flux – cell-based, HEK293 alpha2C/GIRK1/2, thallium flux, primary screen (AID 624;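 active = fluorescence slope after compound addition differing from the mean of all screened samples at 99.7% confidence, in either direction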;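 also: slope of fluorescence ratio to pre-addition baseline per second over 15 to 24 s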); details: thallium flux BTC fluorescence, at 10 µM, actives lie on both sides
Chain of Alpha-2C adrenergic receptor (Homo sapiens) (P18825 whole entry, looked up): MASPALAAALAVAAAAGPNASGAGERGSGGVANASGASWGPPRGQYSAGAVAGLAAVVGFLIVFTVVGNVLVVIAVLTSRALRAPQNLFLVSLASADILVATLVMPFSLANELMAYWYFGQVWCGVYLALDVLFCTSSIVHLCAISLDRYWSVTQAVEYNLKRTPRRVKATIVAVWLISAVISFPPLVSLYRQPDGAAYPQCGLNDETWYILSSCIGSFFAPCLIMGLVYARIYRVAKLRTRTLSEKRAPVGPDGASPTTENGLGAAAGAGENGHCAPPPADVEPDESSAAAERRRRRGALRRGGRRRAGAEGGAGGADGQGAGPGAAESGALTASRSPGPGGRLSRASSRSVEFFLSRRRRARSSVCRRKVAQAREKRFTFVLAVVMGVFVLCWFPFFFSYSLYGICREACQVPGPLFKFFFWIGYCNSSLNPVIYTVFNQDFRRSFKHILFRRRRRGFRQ

[9] = inhibitors of larval lipid processing in zebrafish, primary screen, whole organism, PED6 fluorescence, gall bladder and intestine (AID 686;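 active = a full or partial loss of lipid-probe fluorescence in the fish gall bladder, intestine or both, judged by eye; inactive = no fluorescence loss, or compound toxic to the fish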;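 also: larvae 5 to 7 days old with five fish per well; signal comes from phospholipase A2 cleavage of quenched PED6 carried via bile; overnight exposure to compound and PED6 before scoring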); details: Zebrafish larvae PED6 lipid processing, fluorescence scoring; screened at 20 µM (by protocol)
[10] = loss of swimming-algae plug formation – whole organism, Chlamydomonas reinhardtii, WT vs cilia-less mutant, absorbance, 96-well, primary screen (AID 463189); details: Chlamydomonas reinhardtii gravitaxis, OD600 absorbance, 2 days; at 10 µM; stronger effect = higher value;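 also: 0% = wild type cc124 cells in DMSO and 100% = ciliumless bld1 mutant cells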
[11] = blockers of RIG-like receptor reporter activation – cell-based, Sendai virus stimulus, luciferase, 10K MLSCN set, TLR/RLR signaling modifier project, primary screen (AID 602276;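 active = inhibition at or above 50% at 10 µM; inactive = inhibition below 50%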;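 also: firefly luciferase from ISG56 promoter only with Renilla not read in this screen; 0% = Sendai virus plus DMSO and 100% = medium plus DMSO without virus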); details: HEK293 RL24 IRF3 luciferase reporter, at 10 µM, stronger effect = higher value
[12] = TLR3 IRF3 reporter activation blockers – cell-based, poly I:C stimulus, luciferase, 10K MLSCN set, primary screen (AID 602277;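 active = inhibition of the reporter signal at or above 50%; inactive = inhibition below 50%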); details: HEK293-TLR3 RL24 IRF3 luciferase reporter, at 10 µM, stronger effect = higher value
[13] = measured here: cell density z-score
[14] = measured here: nuclear c-Myc green intensity z-score
[15] = measured here: nuclear pErk red intensity z-score, stronger effect = higher value

Structure (SMILES)	cell count [1]	inhibition [1]	inhibition of aggregation [2]	nuclei count [2]	inhibition [3]	nuclei count [3]	z-score [4, 13]	z-score [4, 14]	z-score [4, 15]	inhibition [5]	fluorescence slope [6]	NADPH fluorescence slope [7]	slope [8]	outcome [9]	inhibition [10]	inhibition [11]	inhibition [12]
CC1CNCCN1S(=O)(=O)c1cccc2cnccc12 (stereo not given)	695	-8.2% (inactive)	13% (inactive)	109%	-58.8% (inactive)	129%	-0.528	0.0835	-0.173	15.3% (inactive)	-0.449 (inactive)	-4.6e-05 (inactive)	0.00348 (inactive)	inactive	0.228% (inactive) and 8.92% (inactive) and 17.2% (inactive)	15.5% (inactive)	43% (inactive)
CCc1cn([C@H]2C[C@H](O)[C@@H](CO)O2)c(=O)[nH]c1=O	644	-9.9% (inactive)	-3.6% (inactive)	102%	-69.2% (inactive)	120%	-0.967	-0.117	0.506	9.37% (inactive)	-0.477 (inactive)	5.1e-06 (inactive)	0.00501 (inactive)	inactive	21.4% (inactive)	18.1% (inactive)	34% (inactive)
O=C1OC(c2ccc(O)cc2)(c2ccc(O)cc2)c2ccccc21	608	-5% (inactive)	4.4% (inactive)	77.9%	-50.7% (inactive)	116%	2.02	-0.265	-1.6	21.2% (inactive)	-0.449 (inactive)	-6.8e-05 (inactive)	0.00467 (inactive)	inactive	-5.48% (inactive)	11.5% (inactive)	41.9% (inactive)
CO[C@H]1C=CO[C@@]2(C)Oc3c(C)c(O)c4c(O)c(c(C=NN5CCN(C)CC5)c(O)c4c3C2=O)NC(=O)C(C)=CC=C[C@H](C)[C@H](O)[C@@H](C)[C@@H](O)[C@@H](C)[C@H](OC(C)=O)[C@@H]1C	652	-3.9% (inactive)	-21% (inactive)	108%	-93.2% (inactive)	125%	-0.406	1.71	0.381	13.3% (inactive)	-0.556 (inactive)	4.3e-06 (inactive)	0.00466 (inactive)	inactive	10.8% (inactive)	33.7% (inactive)	49.7% (inactive)
CCC(=O)Oc1ccc(C(CC)C(CC)c2ccc(OC(=O)CC)cc2)cc1 (stereo not given)	548	-8% (inactive)	-5.4% (inactive)	107%	-70.7% (inactive)	132%	-1.07	0.0699	1.82	-4.44% (inactive)	-0.48 (inactive)	1.7e-05 (inactive)	0.0054 (inactive)	inactive	0.847% (inactive)	12.9% (inactive)	33.2% (inactive)
CC(=O)Nc1ccc(S(=O)(=O)Nc2nc3n(n2)C(c2ccccc2)CC(=O)N3)cc1 (stereo not given)	456	-7.4% (inactive)	-5.2% (inactive)	116%	-106% (inactive)	137%	-0.235	-1.01	1.56	21% (inactive)	-0.507 (inactive)	-2e-05 (inactive)	0.00521 (inactive)	inactive	-0.258% (inactive)	16.4% (inactive)	16.2% (inactive)
O=C1N[C@@H](Cc2cnc[nH]2)C(=O)N2CCC[C@@H]12	563	-1.5% (inactive)	17.2% (inactive)	95.1%	-32% (inactive)	119%	-1.25	0.0399	-0.395	-0.493% (inactive)	-0.516 (inactive)	-4.6e-05 (inactive)	0.0041 (inactive)	inactive	10.3% (inactive)	16.7% (inactive)	33.3% (inactive)
CCOC(=O)C1CCN(c2nc3ccccc3nc2C(C#N)C(=O)OCCOC)CC1 (stereo not given)	436	-5.7% (inactive)	12.8% (inactive)	81%	-67.9% (inactive)	120%	0.586	0.396	0.0352	-11.5% (inactive)	-0.529 (inactive)	2.1e-06 (inactive)	0.00561 (inactive)	inactive	-22.9% (inactive)	13.3% (inactive)	3.22% (inactive)
NS(=O)(=O)c1cc2c(cc1C(F)(F)F)NC(Cc1ccccc1)NS2(=O)=O (stereo not given)	519	-2.8% (inactive)	18.4% (inactive)	75.3%	-18.5% (inactive)	105%	-0.539	-0.574	0.0203	-0.493% (inactive)	-0.528 (inactive)	7.9e-07 (inactive)	0.00523 (inactive)	inactive	-16.5% (inactive)	9.6% (inactive)	2% (inactive)
O=C(O)CCCCCCC1C(=O)NC(=O)N1CCC(O)C1CCCCC1 (stereo not given)	579	-9.7% (inactive)	-6.4% (inactive)	97.8%	-76.1% (inactive)	116%	-0.528	-0.266	1.03	-0.493% (inactive)	-0.507 (inactive)	-5.2e-05 (inactive)	0.00541 (inactive)	inactive	1.26% (inactive)	15.9% (inactive)	36.2% (inactive)
Cc1[nH]c2ccc(F)cc2c(=O)c1SC(F)(F)C(F)C(F)(F)F (stereo not given)	491	-1.1% (inactive)	4% (inactive)	77.7%	-48.3% (inactive)	123%	-0.588	0.342	-0.414	2.46% (inactive)	-0.42 (inactive)	-3.8e-05 (inactive)	0.0059 (inactive)	inactive	-4.7% (inactive)	14.5% (inactive)	20.3% (inactive)
CN=c1sc2ccccc2n1CC(O)COCc1ccco1 (stereo not given)	575	0.4% (inactive)	6.5% (inactive)	98.5%	-71.1% (inactive)	138%	0.277	0.426	0.235	1.04% (inactive)	-0.302 (inactive)	-1.1e-05 (inactive)	0.00567 (inactive)	inactive	7.79% (inactive)	12.5% (inactive)	29.1% (inactive)
O=C1CSC(=Nc2ccc(O)cc2)N1c1ccc(O)cc1	380	-9.5% (inactive)	3.6% (inactive)	95.8%	-49.6% (inactive)	92.5%	1.48	1.47	-2.2	9.82% (inactive)	-0.463 (inactive)	-0.000339 (inactive)	0.00571 (inactive)	inactive	-9.81% (inactive)	17.9% (inactive)	25% (inactive)
NS(=O)(=O)c1ccc(C(=O)O)cc1	662	-3.9% (inactive)	7.9% (inactive)	106%	-60.6% (inactive)	124%	1.84	-0.0127	-1.63	31.1% (inactive)	-0.499 (inactive)	3.5e-06 (inactive)	0.00388 (inactive)	inactive	24.6% (inactive)	-11.5% (inactive)	-18% (inactive)
CC(C)C1Cc2c(C#N)c(N)sc(=S)c2CO1 (stereo not given)	487	4.7% (inactive)	2.2% (inactive)	102%	-98.3% (inactive)	146%	1.33	-0.895	0.775	14% (inactive)	-0.291 (inactive)	1.2e-05 (inactive)	0.0021 (inactive)	inactive	27.2% (inactive)	-3.04% (inactive)	12.1% (inactive)
Clc1ccc(Cl)c(-c2ccc(/C=N/c3ncn[nH]3)o2)c1	439	-0.4% (inactive)	6.2% (inactive)	104%	-127% (inactive)	122%	-0.606	-0.195	1.4	-4.27% (inactive)	-0.438 (inactive)	-5.6e-05 (inactive)	0.0057 (inactive)	inactive	73.7% (active)	13.4% (inactive)	18.3% (inactive)
Cc1cc(-c2ccc(F)cc2)nc2cc(C(N)=O)nn12	567	-4% (inactive)	8.1% (inactive)	99.3%	14.3% (inactive)	117%	-0.951	0.396	-0.666	5.57% (inactive)	-0.377 (inactive)	-0.000109 (inactive)	0.00367 (inactive)	inactive	13.5% (inactive)	-10.5% (inactive)	-21.7% (inactive)
COc1ccc(C2/C(=C(/O)c3ccc(OC(C)C)cc3)C(=O)C(=O)N2CCCN2CCOCC2)cc1 (stereo not given)	466	4.1% (inactive)	-2.7% (inactive)	102%	-19.1% (inactive)	134%	-0.477	0.263	0.227	-11.9% (inactive)	-0.319 (inactive)	-2e-05 (inactive)	0.00508 (inactive)	inactive	-1.04% (inactive)	9.78% (inactive)	13.7% (inactive)
COC(=O)Nc1nc2ccc(Sc3ccccc3)cc2[nH]1	678	4.6% (inactive)	9.4% (inactive)	103%	-3.1% (inactive)	76.4%	-0.13	0.104	-0.162	-5.24% (inactive)	-0.475 (inactive)	-5.5e-05 (inactive)	0.00514 (inactive)	inactive	-5.89% (inactive)	43% (inactive)	-12.9% (inactive)
Cc1ccccc1C(OCCN(C)C)c1ccccc1 (stereo not given)	644	-4.5% (inactive)	-3% (inactive)	89%	-41.9% (inactive)	103%	-0.367	-1.7	0.158	-0.828% (inactive)	-0.48 (inactive)	-2.2e-05 (inactive)	0.00302 (inactive)	inactive	24.9% (inactive) and 29.3% (inactive)	22.3% (inactive)	42.3% (inactive)

— PubChem BioAssay
